Screening data (PubChem)
Shown are actives, neighbours in structure and some others; about 0.61% of the full set was active somewhere.
Vc quorum ag = quorum light induction in luxS cqsA deficient V. cholerae. V. cholerae BH1578 lux reporter, luminescence, 6 h. activation, % at 18.7 µM. hit rate 0.16% among 350,000. AID 588436; in the data active = activation mostly above about 9.7%, no sharp cut-off; inconclusive = no clear call, values can overlap the other calls; inactive = mostly below about 3.7%
BioA inh = BioA (M. tuberculosis) enzyme inhibition; hit rate 0.096% among 360,000; AID 602481; purified M. tuberculosis BioA enzyme, plate reader; inhibition, % at 9.99 µM; in the data active = inhibition above about 40%; inconclusive = no clear call, values can overlap the other calls
FadD28 binding = inhibitors of Mycobacterium tuberculosis FadD28 bisubstrate binding | FadD28 bisubstrate probe binding, fluorescence polarization | inhibition, % at 12.5 µM | hit rate 0.22% among 360,000; in the data active = inhibition above about 8.5%, passing the limit was not always enough; inconclusive = no clear call, values can overlap the other calls
Yp Topo-I inh = inhibitors of Yersinia pestis topoisomerase I. Y. pestis Topo-I cleavage product accumulation, plate reader. activity, % at 10 µM. hit rate 0.064% among 360,000. AID 504884; in the data active = activity above about 50%, passing the limit was not always enough; inconclusive = no clear call, values can overlap the other calls
TcdB GH inh = inhibitors of Clostridioides difficile toxin B glycohydrolase; P18177; TcdB glycohydrolase enzymatic assay, plate reader; inhibition, % at 9.99 µM; hit rate 0.24% among 350,000; AID 652162; in the data active = inhibition above about 10%
Starred values were filed as active, the others as inactive; i = inactive; ? = inconclusive; . = no result given; + = active, no number.

SMILES	Vc quorum ag	BioA inh	FadD28 binding	Yp Topo-I inh	TcdB GH inh
Cc1nn(C(C)C(=O)NC2C(=O)N3C(C(=O)O)=C(CSc4nnnn4C)CSC23)cc1Cl (stereo not given)	25.2*	0.4	-2.2	2.5	1.8
O=C(NCc1ccc(F)cc1)[C@@H]1[C@@H](CO)[C@@H]2Cn3c(cccc3=O)[C@H]1N2Cc1cccnc1	.	1.1	.	.	-0.2
COc1ccc(NC(=S)NNc2ccc(S(=O)(=O)Nc3ccccc3C(=O)O)cc2[N+](=O)[O-])cc1	-0.3	.	22.5*	2.6	-4.4
O=C(Nn1c(O)c(C=C2N=c3ccccc3=N2)sc1=S)c1ccc(Cl)cc1	i	.	48.2*	-10.9	.
COCC(=O)N1CC[C@@H]2[C@H]1c1cc(-c3ccc(F)cc3)ccc1N(C)[C@H]2CO	.	13.0	.	.	14.7*
CCCCCCCCCCCCCCCC[n+]1ccccc1	-0.4	23.9	31.8*	-20.9	2.5
COc1ccc(NC(=O)c2ccc(NC(=O)c3cccs3)cc2)cc1	.	-1.9	-2.1	-0.4	1.7
COc1ccc(OC)c(-c2c3cc(O)c(=O)cc-3oc3cc(O)c(O)cc23)c1	-0.2	.	101.9*	-5.8	.
O=C(OCC(=O)N1CCCc2ccccc21)c1ccc(C(F)(F)F)cc1	-0.4	-0.8	-4.4	5.1	10.6*
CN(C)C(=O)C[C@@H]1CC[C@@H]2[C@@H](COc3ccc(NS(=O)(=O)c4cccc(F)c4)cc3C(=O)N2C)O1	.	2.0	.	.	-1.0
Cc1ccc(Cc2c(-c3ccc(C)cc3)nc3ccc(Cl)cn23)cc1	-0.4	-1.7	-1.9	-5.1	11.1*
Cc1cc(Cl)ccc1OCC(=O)O	-0.2	-2.3	-1.0	9.8	1.0
Cc1oc(-c2ccccc2)cc1C(=O)Nc1ccccc1	16.7*	-2.2	-0.6	-5.0	.
COc1ccc(C=NNc2ccc(S(=O)(=O)Nc3ccccc3C(=O)O)cc2[N+](=O)[O-])c(OC)c1	2.0	16.7	31.7*	7.3	1.3
c1ccc(Cc2nnc3n2N=C(c2ccccc2)CS3)cc1	-0.2	.	-0.4	13.7	15.7*
CC1(C)Cc2c(sc3ncn4c(=S)[nH]nc4c23)CO1	-2.4	.	-3.8	-9.8	22.0*
COc1ccc2c3c([nH]c2c1)[C@@H](CO)N(C(=O)CN(C)C)CC31CN(CC2CC2)C1	.	.	.	.	-0.8
ON=C1c2ccccc2-c2ccc(O)cc21	2.2	.	1.0	-1.5	15.3*
COc1cccc(C(CNc2ccc(S(=O)(=O)N3CCN(C)CC3)cc2[N+](=O)[O-])N(C)C)c1 (stereo not given)	i	-2.0	-0.4	1.3	17.4*
O=C1NC(=S)S/C1=C\c1ccc(SCc2ccccc2)o1	-0.5	1.2	18.1*	8.7	.
O=C(C1CC1)N1[C@@H](CO)[C@@H]2c3ccccc3N(S(=O)(=O)c3ccccc3)C[C@@H]21	.	1.7	.	.	-1.2
CCCN(CCC)CC(O)CN(c1ccccc1)S(=O)(=O)c1ccc(C)cc1 (stereo not given)	-0.3	0.7	-0.4	11.7	.
Cc1cc(C(=O)Nc2ccc3c(c2)C(=O)N(C)[C@H]2CC[C@@H](CC(=O)N[C@@H](C)c4ccccc4)O[C@H]2CO3)no1	.	8.5	.	.	1.2
O=C(NCc1ccncc1)[C@@H]1CCCN1C(=O)[C@@H]1CCCN1	.	.	.	.	12.1*
COc1cc(/C=C2\SC(=O)N(Cc3ccc(Cl)cc3)C2=O)cc([N+](=O)[O-])c1O	-0.2	.	24.2*	-4.9	-0.3
SMILES	Vc quorum ag	BioA inh	FadD28 binding	Yp Topo-I inh	TcdB GH inh
COc1ccc(N2C(=O)C3C4C=CC(CC4)C3C2=O)c([N+](=O)[O-])c1 (stereo not given)	i	0.1	0.2	0.9	.
OC[C@H]1[C@H](c2ccc(-c3ccc(F)cc3)cc2)[C@@H]2CN(Cc3cccnc3)CCCCN12	.	-1.0	.	.	-0.2
Cc1ccc(S(=O)(=O)Nc2cccc3c2O[C@H](CN(C)Cc2ccc(-c4ccccc4)cc2)[C@@H](C)CN([C@@H](C)CO)C3=O)cc1	.	-6.3	.	.	0.3
CCCn1nnnc1NCc1cc(Br)ccc1OC	0.1	2.2	-2.6	-8.9	1.7
COc1cc(NC(=O)CCc2nnc3ccc(N4CCN(c5cccc(OC)c5)CC4)nn23)cc(OC)c1	-0.3	-1.2	0.8	15.7	1.0
CCSC1=N/C(=C\c2ccc(-c3ccccc3[N+](=O)[O-])o2)C(=O)S1	0.1	.	1.2	-11.5	.
COc1ccc(-c2ccc3c(c2)[C@H]2[C@H](CCN2C(=O)C2CC2)[C@@H](CO)N3C)cc1	.	1.2	.	.	14.6*
C[C@H](CO)N1C[C@H](C)[C@@H](CN(C)S(=O)(=O)c2ccc(F)cc2)Oc2ccc(NS(C)(=O)=O)cc2CC1=O	.	0.1	.	.	-2.0
Cn1c(SCC#N)nnc1-c1ccc2c(c1)OCO2	16.7*	1.6	-2.3	-7.7	.
CCn1c(SCC(=O)Nc2ccc(C(=O)OC)cc2)nnc1-c1cccs1	-0.7	-1.0	-1.2	16.9	.
COCC(=O)N1CC[C@@H]2[C@@H](CO)N(C)c3ccc(-c4ccccc4)cc3[C@@H]21	.	.	.	.	13.1*
O=S(=O)(c1ccc(F)cc1)N1CCCCN2[C@@H](CO)[C@H](c3ccc(C#CC4CCCC4)cc3)[C@@H]2C1	.	-0.6	.	.	0.0
O=C(Nc1nnc(-c2ccco2)o1)C1CCCCC1	-0.1	0.5	-1.2	1.0	0.7
CCn1c(SCC(=O)NCC(=O)Nc2ccc(F)cc2)nnc1-c1cccs1	24.8*	5.9	0.5	2.2	.
CC(C)C(NC(=O)/C=C/c1ccc(F)cc1)C(C)C	+	-0.9	1.1	-0.2	.
O=C(COC(=O)c1ccc(F)cc1F)c1ccc[nH]1	i	-0.3	1.1	5.6	10.3*
Cc1ccc(S(=O)(=O)N(C)C[C@@H]2Oc3ccc(NS(=O)(=O)c4cccs4)cc3C(=O)N([C@H](C)CO)C[C@@H]2C)cc1	.	0.1	.	.	.
CN(CC(=O)Nc1ccccc1-c1ccccc1)C1CCCCC1	-0.3	-2.1	-1.3	58.4*	.
Cc1onc(-c2c(F)cccc2Cl)c1C(=O)OCC(=O)c1c[nH]c2ccccc12	i	-1.5	-16.8	0.4	0.2
COC(=O)C1=C(c2ccc(F)cc2OCc2ccccc2)C[C@@H]2CC[C@H]1N2C(=O)NCCOc1ccccc1	-0.4	-0.5	-4.1	7.4	10.3*
CN(CC(=O)Nc1ccc(OC(F)(F)F)cc1)C(=O)Cn1c(=O)cnc2ccccc21	-5.5	-1.0	-1.4	-4.5	-3.2
O=C1C=CC(=O)c2c(O)c(CO)c(CO)c(O)c21	i	.	18.3*	-41.8	-2.7
COc1cccc(N2CC(C(=O)N3CCC4(CC3)CC(=O)c3ccccc3O4)CC2=O)c1 (stereo not given)	i	14.3	-0.5	217.2*	2.4
CCCCCCCCCCCCCCCC[n+]1ccc(C(N)=O)cc1	-0.6	1.1	22.5*	10.5	.
Cc1cc(O)ccc1NC(=O)c1ccccc1	-1.5	.	-4.4	1.9	12.1*
COc1cc(/C=C2/SC(=S)N(CC(=O)O)C2=O)ccc1OC(=O)c1cccs1	3.6	.	3.3	24.0	2.0
C[C@@H]1CN([C@H](C)CO)C(=O)c2cc(-c3ccccc3F)cnc2O[C@@H]1CN(C)Cc1cccc(F)c1	.	0.3	.	.	-0.9
COc1ccc(CNc2ncnc3cc(Cl)ccc23)cc1	.	.	-6.4	5.0	-1.7
